Measured values from PubChem BioAssay (Tox21).
Where “and” joins values, the source holds several entries; their conditions need not be identical. Identical values can stand only once. Results filed as inconclusive are left out. Calls of active or inactive are those of the source. Unless noted, calls follow the shape of the dose curve; as a rule, active = well fitted curve in the direction sought with a large enough effect in the repeat runs; inconclusive = weak or mixed curves; inactive = no such curve, though single readings can be large; an effect the other way counts as inactive or inconclusive. Non-standard residues stand in square brackets, D forms with d. Residues, ends and D or L forms follow the SMILES beside them. Orn = NCCC[C@H](N)C(=O)O

Tests used:
[1] = qHTS assay to identify small molecule antagonists of the thyroid receptor (TR) signaling pathway - cell viability counter screen (AID 743064); also: nearly all actives have a fitted effect of over 50% in size; also: potency is read from the fitted curve at half-maximal effect
How it was run: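 Counter screen for cytotoxicity: compound plus T3 (1 nM final) on GH3.TRE-Luc cells, 23.5 h at 37 °C, then fluorescence viability readout with CellTiter-Fluor.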

[2] = qHTS assay to identify small molecule antagonists of the thyroid receptor (TR) signaling pathway (AID 743065); also: nearly all actives have a fitted effect of over 55% in size; also: potency is read from the fitted curve at half-maximal effect
How it was run: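 GH3.TRE-Luc rat pituitary cells (two TREs driving luciferase) were dosed with compound, then stimulated with 1 nM T3 (final) for 23.5 h at 37 C. ONE-Glo luminescence was the read-out, with CellTiter-Fluor fluorescence as the cytotoxicity counter-screen.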

[3] = tested on: thyroid hormone receptor (rat, GH3 cells); assay: qHTS assay to identify small molecule agonists of the thyroid receptor (TR) signaling pathway (AID 743066; calls by dose curve)
[4] = qHTS assay to identify small molecule antagonists of the estrogen receptor alpha (ER-alpha) signaling pathway - cell viability counter screen (AID 743074; calls by dose curve;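 also: HEK293 cells carrying ER-alpha-UAS-bla reporter stimulated with 17beta-estradiol; nearly all actives have a fitted effect of over 45% in size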; also: potency is read from the fitted curve at half-maximal effect)
[5] = qHTS assay to identify small molecule antagonists of the estrogen receptor alpha (ER-alpha) signaling pathway using the BG1 cell line - cell viability counter screen (AID 743081);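 also: compound given together with 17beta-estradiol as the ER stimulus; nearly all actives have a fitted effect of over 45% in size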; also: potency is read from the fitted curve at half-maximal effect
Aromatase (Homo sapiens) = Aromatase (Homo sapiens) (UniProt P11511); assay: qHTS assay to identify aromatase inhibitors (AID 743083); also: nearly all actives have a fitted effect of over 55% in size; also: potency is read from the fitted curve at half-maximal effect
Aromatase (Homo sapiens), sequence (P11511 whole entry, looked up): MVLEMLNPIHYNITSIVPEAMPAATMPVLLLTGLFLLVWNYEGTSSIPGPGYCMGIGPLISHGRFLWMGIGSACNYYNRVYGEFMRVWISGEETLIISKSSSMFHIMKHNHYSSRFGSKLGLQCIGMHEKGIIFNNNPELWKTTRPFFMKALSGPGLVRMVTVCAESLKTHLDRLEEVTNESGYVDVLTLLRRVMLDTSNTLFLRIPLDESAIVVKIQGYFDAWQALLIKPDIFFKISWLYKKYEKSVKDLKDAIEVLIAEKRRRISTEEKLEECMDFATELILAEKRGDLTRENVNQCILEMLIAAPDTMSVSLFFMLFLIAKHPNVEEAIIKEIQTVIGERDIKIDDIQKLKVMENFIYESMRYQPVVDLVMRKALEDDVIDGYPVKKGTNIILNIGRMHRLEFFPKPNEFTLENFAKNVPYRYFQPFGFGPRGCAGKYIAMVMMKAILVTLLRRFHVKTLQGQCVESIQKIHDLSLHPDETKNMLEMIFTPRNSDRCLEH

[6] = qHTS assay to identify aromatase inhibitors - cell viability counter screen (AID 743084);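 also: cells stimulated with testosterone during compound exposure; nearly all actives have a fitted effect of over 55% in size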; also: potency is read from the fitted curve at half-maximal effect
[7] = target: Aryl hydrocarbon receptor (Homo sapiens) (UniProt P35869); assay: qHTS assay to identify small molecule that activate the aryl hydrocarbon receptor (AhR) signaling pathway (AID 743085); also: nearly all actives have a fitted effect of over 15% in size; also: potency is read from the fitted curve at half-maximal effect;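 as to activation: HG2L7.5c1 human HepG2 liver cells with stably integrated DRE-driven firefly reporter; series mostly up to about 70 µM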
Aryl hydrocarbon receptor (Homo sapiens), sequence (P35869 whole entry, looked up): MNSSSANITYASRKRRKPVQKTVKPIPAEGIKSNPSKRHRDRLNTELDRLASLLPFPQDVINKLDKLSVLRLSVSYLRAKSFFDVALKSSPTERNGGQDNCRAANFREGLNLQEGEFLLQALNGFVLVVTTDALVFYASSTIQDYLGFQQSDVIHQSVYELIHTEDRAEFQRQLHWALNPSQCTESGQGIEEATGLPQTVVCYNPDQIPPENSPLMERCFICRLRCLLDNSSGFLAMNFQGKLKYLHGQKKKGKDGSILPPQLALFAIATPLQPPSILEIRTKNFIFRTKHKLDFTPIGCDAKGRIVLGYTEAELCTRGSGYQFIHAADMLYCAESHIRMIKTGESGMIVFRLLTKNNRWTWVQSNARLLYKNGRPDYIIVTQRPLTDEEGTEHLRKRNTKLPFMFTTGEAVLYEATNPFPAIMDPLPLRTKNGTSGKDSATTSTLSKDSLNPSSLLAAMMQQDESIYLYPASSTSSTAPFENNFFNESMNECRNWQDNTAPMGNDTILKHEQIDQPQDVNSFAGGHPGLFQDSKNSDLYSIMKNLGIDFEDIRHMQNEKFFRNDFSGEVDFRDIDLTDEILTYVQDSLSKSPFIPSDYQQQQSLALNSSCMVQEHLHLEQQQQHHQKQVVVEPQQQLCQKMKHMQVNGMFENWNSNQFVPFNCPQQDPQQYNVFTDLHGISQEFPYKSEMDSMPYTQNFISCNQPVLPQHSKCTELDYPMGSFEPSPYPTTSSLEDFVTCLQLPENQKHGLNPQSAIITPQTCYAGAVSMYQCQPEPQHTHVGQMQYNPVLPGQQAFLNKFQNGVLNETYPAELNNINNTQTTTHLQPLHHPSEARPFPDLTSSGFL
How it was run: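 Measured in HG2L7.5c1 cells: CellTiter-Fluor signal (30 min incubation, 37C) for viability, then luciferase luminescence (30 min, room temperature). Compound contact time was 24 h at 37C, following a 5 h pre-incubation.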

[8] = qHTS assay to identify small molecule that activate the aryl hydrocarbon receptor (AhR) signaling pathway - cell viability counter screen (AID 743086); also: nearly all actives have a fitted effect of over 45% in size; also: potency is read from the fitted curve at half-maximal effect
How it was run: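 HepG2-AhR-luc (HG2L7.5c1) cells, 4000/well, treated 24 h at 37 C with compound; viability measured as CellTiter-Fluor fluorescence after 30 min in the same wells as the luciferase read.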

[9] = target: Peroxisome proliferator-activated receptor gamma (Homo sapiens) (UniProt P37231); assay: qHTS assay to identify small molecule agonists of the peroxisome proliferator-activated receptor gamma (PPARg) signaling pathway (AID 743094; active = well fitted activation curve with a large enough effect in the signal ratio in the repeat runs, not every such curve was filed as active; the % refers to the signal ratio)
Peroxisome proliferator-activated receptor gamma (Homo sapiens), sequence (P37231 whole entry, looked up): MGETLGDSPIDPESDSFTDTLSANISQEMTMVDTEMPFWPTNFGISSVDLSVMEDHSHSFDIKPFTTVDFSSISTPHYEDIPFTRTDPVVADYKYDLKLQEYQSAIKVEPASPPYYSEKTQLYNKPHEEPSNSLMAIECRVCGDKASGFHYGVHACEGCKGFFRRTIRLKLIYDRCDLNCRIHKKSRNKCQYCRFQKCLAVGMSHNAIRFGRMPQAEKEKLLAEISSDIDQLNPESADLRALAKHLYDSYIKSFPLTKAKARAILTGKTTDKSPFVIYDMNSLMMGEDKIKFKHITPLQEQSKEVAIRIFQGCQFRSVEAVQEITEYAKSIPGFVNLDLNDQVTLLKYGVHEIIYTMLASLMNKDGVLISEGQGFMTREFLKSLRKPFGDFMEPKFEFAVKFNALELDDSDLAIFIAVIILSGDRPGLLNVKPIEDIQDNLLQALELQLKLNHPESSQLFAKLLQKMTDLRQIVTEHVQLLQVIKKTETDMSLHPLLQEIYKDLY
How it was run: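 Cell-based bla reporter, HEK293H background, PPARg-driven UAS. Pre-incubation 5 h, 37C, 5% CO2. Compound 17 h, 37C. Substrate 1 h RT; fluorescence.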

[10] = target: Estrogen receptor (Homo sapiens) (UniProt P03372); assay: qHTS assay to identify small molecule agonists of the estrogen receptor alpha (ER-alpha) signaling pathway (AID 743075; calls by dose curve;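 also: HEK293 GripTite cells with ER-alpha and UAS-driven beta-lactamase reporter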)
Estrogen receptor (Homo sapiens), sequence (P03372 whole entry, looked up): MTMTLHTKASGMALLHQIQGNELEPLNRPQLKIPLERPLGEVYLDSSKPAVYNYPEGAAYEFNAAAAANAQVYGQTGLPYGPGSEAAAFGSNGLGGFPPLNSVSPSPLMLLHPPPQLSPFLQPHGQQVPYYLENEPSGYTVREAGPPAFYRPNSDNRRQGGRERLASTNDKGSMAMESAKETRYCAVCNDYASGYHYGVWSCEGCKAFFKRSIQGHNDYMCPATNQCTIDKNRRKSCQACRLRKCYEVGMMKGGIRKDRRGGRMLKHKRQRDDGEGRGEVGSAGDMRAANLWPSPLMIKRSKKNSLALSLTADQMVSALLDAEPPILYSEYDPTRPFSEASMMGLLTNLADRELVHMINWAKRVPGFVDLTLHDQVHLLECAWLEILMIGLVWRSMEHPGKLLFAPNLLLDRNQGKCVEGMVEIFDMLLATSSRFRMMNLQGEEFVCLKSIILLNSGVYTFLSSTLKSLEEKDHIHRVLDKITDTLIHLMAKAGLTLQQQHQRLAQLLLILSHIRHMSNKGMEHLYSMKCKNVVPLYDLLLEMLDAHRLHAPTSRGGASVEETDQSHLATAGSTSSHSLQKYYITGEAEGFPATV

[11] = target: Estrogen receptor (Homo sapiens) (UniProt P03372); assay: qHTS assay to identify small molecule agonists of the estrogen receptor alpha (ER-alpha) signaling pathway using the BG1 cell line (AID 743079); also: nearly all actives have a fitted effect of over 20% in size
[12] = qHTS assay to identify small molecule antagonists of the estrogen receptor alpha (ER-alpha) signaling pathway using the BG1 cell line (AID 743080; calls by dose curve;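 also: BG1 cells stimulated with 17beta-estradiol alongside compound; series mostly up to about 70 µM; nearly all actives have a fitted effect of over 25% in size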)
How it was run: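 Luciferase inhibition measured with ONE-Glo after 30 min at RT in BG1Luc4E2 cells given test compounds and 17beta-estradiol for 21.5 h at 37 C; CellTiter-Fluor viability read in the same wells beforehand.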

[13] = qHTS assay to identify small molecule antagonists of the peroxisome proliferator-activated receptor gamma (PPARg) signaling pathway - cell viability counter screen (AID 743194); also: nearly all actives have a fitted effect of over 55% in size; also: potency is read from the fitted curve at half-maximal effect
How it was run: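 Cytotoxicity counter screen in PPARg-bla HEK293H cells, same wells as reporter assay. Compounds plus 50 nM rosiglitazone (final) for 17 h at 37 C, then viability read by CellTiter-Glo luminescence.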

[14] = qHTS assay for small molecule agonists of the antioxidant response element (ARE) signaling pathway (AID 743202; active = well fitted activation curve with a large enough effect in the signal ratio in the repeat runs, not every such curve was filed as active; the % refers to the signal ratio; also: potency is read from the fitted curve at half-maximal effect)
How it was run: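 HepG2 ARE-bla cells; 16 h treatment at 37 C; FRET-based beta-lactamase fluorescence read after 2 h substrate incubation at room temperature.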

[15] = qHTS assay for small molecule agonists of the antioxidant response element (ARE) signaling pathway - cell viability counter screen (AID 743203; calls by dose curve; also: nearly all actives have a fitted effect of over 55% in size; also: potency is read from the fitted curve at half-maximal effect)
How it was run: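 Measured in the same wells as the beta-lactamase ARE reporter, this read-out is CellTiter-Glo luminescence from HepG2 ARE-bla cells given compounds for 16 hrs.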

[16] = qHTS assay to identify small molecule agonists of the peroxisome proliferator-activated receptor delta (PPARd) signaling pathway - cell viability counter screen (AID 743211); also: nearly all actives have a fitted effect of over 55% in size; also: potency is read from the fitted curve at half-maximal effect
How it was run: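 Following 5 h plating at 37 C and 5% CO2, PPARd UAS-bla HEK293H cells took up test compounds for 17 h. Viability was quantified by luminescence 30 min after CellTiter-Glo addition at room temperature.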

[17] = target: Peroxisome proliferator-activated receptor delta (Homo sapiens) (UniProt Q03181); assay: qHTS assay to identify small molecule agonists of the peroxisome proliferator-activated receptor delta (PPARd) signaling pathway (AID 743212; calls by dose curve)
Peroxisome proliferator-activated receptor delta (Homo sapiens), sequence (Q03181 whole entry, looked up): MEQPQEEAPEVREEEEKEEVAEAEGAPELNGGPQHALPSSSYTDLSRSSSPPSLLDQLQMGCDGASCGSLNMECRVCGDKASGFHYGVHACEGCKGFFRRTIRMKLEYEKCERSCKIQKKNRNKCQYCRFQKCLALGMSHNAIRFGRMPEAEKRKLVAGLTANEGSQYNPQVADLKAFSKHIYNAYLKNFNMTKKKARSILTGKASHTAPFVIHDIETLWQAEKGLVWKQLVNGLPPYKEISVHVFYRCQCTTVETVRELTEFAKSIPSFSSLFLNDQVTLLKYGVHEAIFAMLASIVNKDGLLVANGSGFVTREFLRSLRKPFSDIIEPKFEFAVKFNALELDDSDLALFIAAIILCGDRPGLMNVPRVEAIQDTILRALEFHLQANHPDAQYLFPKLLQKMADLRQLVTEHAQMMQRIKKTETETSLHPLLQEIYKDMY
How it was run: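 Tox21 library screened in GeneBLAzer PPARd UAS-bla HEK293H cells. After compound treatment at 37 C, a FRET-based beta-lactamase substrate was applied for 2 h and fluorescence recorded.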

Measured: Potency

CCN1CCCC1CNC(=O)c1cc(S(=O)(=O)CC)ccc1OC (stereo unspecified)
inactive: [1] | [2] | [3] | [4] | [5] | Aromatase (Homo sapiens) | [6] | [7] | [8] | [9]

CNCCC=C1c2ccccc2CCc2ccccc21
inactive: [10] | [11] | [12] | [5] | [6] | [7]
active: [1] 11.9 µM | [2] 10.6 µM

N[C@@H](Cc1cnc[nH]1)C(=O)O
inactive: [1] | [2] | [3] | [4] | [5] | Aromatase (Homo sapiens) | [6] | [8] | [9]

c1ccc2cc3c4ccccc4c4ccccc4c3cc2c1
active: [7] 97.3 nM | [14] 1.94 µM
inactive: [1] | [2] | [3] | [4] | [5] | [6] | [13] | [15] | [16] | [17]

O=C1CCC(c2ccc(-n3ccnc3)cc2)=NN1
inactive: [1] | [2] | [3] | [10] | [11] | [12] | [5] | [6] | [8] | [9]
active: Aromatase (Homo sapiens) 6.68 µM | [7] 5960 nM

C=C1C(CCl)(CCl)C2(Cl)C(Cl)C(Cl)C1(Cl)C2(Cl)Cl (stereo unspecified)
inactive: [3] | [5] | [7] | [8]
active: [1] 5.96 µM and 67.8 µM | [2] 5.31 µM and 48 µM | [4] 23.9 µM | Aromatase (Homo sapiens) 29.8 µM and 60.4 µM | [6] 53.8 µM | [13] 54.3 µM | [15] 60.4 µM | [16] 34.3 µM

COc1cc2c(c(OC)c1OC)-c1c(cc3c(c1OC)OCO3)C[C@@H](C)[C@](C)(O)C2
active: [8] 29.8 µM
inactive: [1] | [2] | [3] | [4] | Aromatase (Homo sapiens) | [9]

CCCCCCCCCCCCCCCCCCNC(=O)OC1CCN(C(=O)OC[C@H](COC(=O)N(Cc2cccc[n+]2CC)C(=O)c2ccccc2OC)OC)CC1
inactive: [10] | [7] | [17]
active: [1] 15 µM | [2] 13.3 µM | [4] 23.9 µM | Aromatase (Homo sapiens) 21.1 µM | [6] 29.8 µM | [15] 26.6 µM | [16] 10.6 µM

NC(=S)NS(=O)(=O)c1ccc(N)cc1
inactive: [1] | [2] | [3] | [4] | Aromatase (Homo sapiens) | [6] | [7] | [8] | [9]

CN(C[C@@H](CC[N+]12CCC(C3CCCCC3)(CC1)CC2)c1ccc(Cl)c(Cl)c1)C(=O)c1cc(C(F)(F)F)cc(C(F)(F)F)c1
active: [1] 21.7 µM | [2] 27.3 µM | [4] 49 µM | Aromatase (Homo sapiens) 61.1 µM | [6] 61.1 µM | [8] 54.5 µM | [13] 54.9 µM | [15] 30.6 µM | [16] 17.4 µM
inactive: [7]

Cc1cc(C(=O)NCCc2ccc(S(=O)(=O)NC(=O)NN3CCCCCC3)cc2)no1
inactive: [1] | [2] | [3] | [4] | [5] | Aromatase (Homo sapiens) | [6] | [8] | [9]

CC(C)C[C@@H]1NC(=O)[C@H](CCCN)NC(=O)[C@H](C(C)C)NC(=O)[C@@H]2CCCN2C(=O)[C@@H](Cc2ccccc2)NC(=O)[C@H](CC(C)C)NC(=O)[C@H](CCCN)NC(=O)[C@H](C(C)C)NC(=O)[C@@H]2CCCN2C(=O)[C@@H](Cc2ccccc2)NC1=O (cyclo(V[Orn]L[dF]PV[Orn]L[dF]P))
active: [1] 2.11 µM | [2] 0.841 µM | [4] 10.7 µM | Aromatase (Homo sapiens) 1.88 µM | [8] 18.8 µM
inactive: [10] | [7]

C[C@]12O[C@H](C[C@]1(O)CO)n1c3ccccc3c3c4c(c5c6ccccc6n2c5c31)CNC4=O
active: [1] 0.188 µM | [2] 0.188 µM | [4] 21.3 µM | [5] 21.1 µM | Aromatase (Homo sapiens) 2.11 µM | [6] 23.7 µM | [7] 531 nM | [8] 18.8 µM

CNCC(=O)N[C@@H](CCCN=C(N)N)C(=O)N[C@H](C(=O)N[C@@H](Cc1ccc(O)cc1)C(=O)N[C@H](C(=O)N[C@@H](Cc1cnc[nH]1)C(=O)N1CCC[C@H]1C(=O)N[C@@H](C)C(=O)O)C(C)C)C(C)C
inactive: [1] | [2] | [3] | [4] | [5] | Aromatase (Homo sapiens) | [6] | [7] | [9]

CN1CCN(c2ccccc2/C=C2\SCCN(c3ccc(Cl)c(Cl)c3)C2=O)CC1
active: [1] 8.63 µM | [2] 8.63 µM | [4] 43.6 µM | [13] 49 µM | [15] 24.3 µM | [16] 24.5 µM
inactive: [10] | Aromatase (Homo sapiens) | [7]
